# Compound activity: PubChem, National Center for Advancing Translational Sciences (NCATS)
# The full list was thinned out, with hits kept by preference.
# HT1080-NT tox: kills 2HG-producing HT-1080-NT fibrosarcoma cells; HT-1080-NT fibrosarcoma viability, CellTiter-Glo ATP luminescence, 48 h; AID 686970; hit rate 1.6% among 360,000; Potency, µM (series often up to 46.1 µM), inactives show at the top dose activity, negative = less viability, usual class: cytotoxic;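 further: NT is the 2HG producing partner of a matched IDH1 knockdown line; potency means the concentration at half of the fitted maximal effect; 0% = DMSO-treated cells and -100% = media-only wells without cells; nearly all actives have a fitted effect of over 55% in size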
#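 A 48-hour cytotoxicity screen used HT-1080-NT cells plated 2 hours before compound delivery. ATP-based CellTiter-Glo luminescence measured viability, normalized to DMSO and no-cell controls.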
# IL-1B inflam inh: blocks inflammasome-driven IL-1 beta release; THP-1 LPS/ATP IL-1B secretion, AlphaLISA, 16 h; hits give low values; activity change, % at 57.5 µM; hit rate 4.7% among 360,000; in the data active means activity change below about -50%; inconclusive means mostly about -30% to -49%
#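 THP-1 cells pretreated 1 hr with compounds (up to 57.5 uM final), then stimulated with LPS (250 ng/mL final) plus ATP (1.25 mM final); secreted IL-1B measured by AlphaLISA after 16 hr, decreased signal indicating inhibition.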
# HT1080 IDH1KD tx: toxicity to HT-1080 IDH1 knockdown cells (counter line) | HT-1080 IDH1 knockdown viability, ATP luminescence, 48 h | Potency, µM (doses to about 46.1 µM), inactives show top-dose activity, negative = toxicity, actives largely listed as cytotoxic | hit rate 2% among 360,000;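 further: potency means the concentration at half of the fitted maximal effect; 0% = DMSO wells and -100% = cell-free medium wells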
#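 HT-1080-IDH1KD cells (IDH1 knocked down), 750/well in RPMI with 5% FBS, treated with compound 48 h at 37 degrees C. Viability by CellTiter-Glo luminescence, normalised to DMSO and no-cell wells; concentration-response curves classed.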
# DT40 TDP1 no CPT: qHTS for Inhibitors of human tyrosyl-DNA phosphodiesterase 1 (TDP1): qHTS in cells in absence of CPT; DT40 Tdp1-/- hTDP1 cells, no CPT, ATP luminescence, 48 h; Potency, µM (top dose mostly 46.2 µM), without a hit: top-dose activity change, negative = growth inhibition, usual class: inhibitors; hit rate 15% among 420,000; AID 686978, 2013; further: potency means the concentration at half of the fitted maximal effect; nearly all actives have a fitted effect of over 55% in size
#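 Growth of hTDP1-complemented DT40 Tdp1-knockout cells is measured by ATP luminescence after at least 48 hr compound exposure at 37 °C, with DMSO substituting for the 20 nM CPT used in the parallel screen.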
# TDP1 cell CPT: DT40-hTDP1 cell growth loss with CPT | chicken DT40 Tdp1-/-;hTDP1 cells + 20 nM CPT, ATP luminescence, 48 h | Potency, µM (series often up to 46.2 µM), without a hit: at the top dose activity change, negative = growth inhibition, hits mostly inhibitors | hit rate 12% among 420,000; further: potency means the concentration at half of the fitted maximal effect; nearly all actives have a fitted effect of over 55% in size
#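 Chicken DT40 Tdp1-/- cells stably complemented with human TDP1 were seeded at 400 cells/well in medium containing 20 nM camptothecin, exposed to pin-transferred compounds, and grown at 37 °C for at least 48 hr. Viability was read as ATP luminescence.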
# 12-LOX inh: inhibitors of human 12S-lipoxygenase ALOX12; Potency, µM (series often up to 108 µM), for the others: top-dose activity change, negative = inhibition, actives largely listed as inhibitors; hit rate 1.1% among 580,000; P18054; purified 12hLO, xylenol orange hydroperoxide absorbance; further: potency means the concentration at half of the fitted maximal effect
# Target sequence (P18054 whole entry, looked up): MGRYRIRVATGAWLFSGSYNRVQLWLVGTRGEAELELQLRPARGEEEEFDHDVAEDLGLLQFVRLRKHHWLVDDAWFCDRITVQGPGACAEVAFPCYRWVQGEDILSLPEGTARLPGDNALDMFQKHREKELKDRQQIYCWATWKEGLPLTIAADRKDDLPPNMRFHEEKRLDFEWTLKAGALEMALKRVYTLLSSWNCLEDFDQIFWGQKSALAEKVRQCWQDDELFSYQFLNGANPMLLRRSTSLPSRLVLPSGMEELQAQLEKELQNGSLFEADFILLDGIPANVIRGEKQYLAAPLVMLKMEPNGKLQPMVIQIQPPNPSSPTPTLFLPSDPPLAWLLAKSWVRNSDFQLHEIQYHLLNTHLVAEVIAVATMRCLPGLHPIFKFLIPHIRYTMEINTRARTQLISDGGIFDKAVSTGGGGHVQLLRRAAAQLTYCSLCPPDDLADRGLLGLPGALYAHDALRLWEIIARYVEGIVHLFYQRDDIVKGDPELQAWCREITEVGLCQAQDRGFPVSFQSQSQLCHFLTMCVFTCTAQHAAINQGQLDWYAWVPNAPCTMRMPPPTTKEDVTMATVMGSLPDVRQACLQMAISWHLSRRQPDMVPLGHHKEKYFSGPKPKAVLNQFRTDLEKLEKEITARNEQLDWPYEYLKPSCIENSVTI
#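 Hydroperoxide product was detected by ferrous iron/xylenol orange as the 573 to 405 nm absorbance ratio. Arachidonic acid at 40 uM (final) was turned over for 30 min at room temperature by 150 nM human 12hLO, pH 7.0 Hepes buffer, after 15 min compound preincubation.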
# * hit, by the source's call; i = inactive; ? = inconclusive; . = not tested or not shown; ! = not active in a repeat; [ ] = another dose, or the depositor's remark. Unless noted, the call rests on the fitted dose curve; in most records, active means well fitted curve in the direction sought with a large enough effect; inconclusive means small, poorly fitted or top-dose-only effect, or another doubt; inactive means no such curve, though single readings can be large; an effect the other way counts as inactive or inconclusive. Unless noted, on the % scale 0 is the no-effect control and ±100 the full control effect.
SMILES,HT1080-NT tox,IL-1B inflam inh,HT1080 IDH1KD tx,DT40 TDP1 no CPT,TDP1 cell CPT,12-LOX inh
CS/C(N)=N/N=C/c1c(O)ccc2ccccc12,-16.5%,33.9,?,3.66µM*,?,?
COc1ccc(C(=O)Nc2ccc(-c3cc4ccccc4oc3=O)c(C)c2)cc1OC,.,.,.,16.4µM*,18.4µM*,-7.3%
CCCCS(=O)(=O)c1sc2nc3c(cc2c1N)CCCC3,-21.5%,-15.2,-15.8%,23.1µM*,11.6µM*,5.5%
CC(C)c1ccc(C(=O)N2CCCCC2c2cc(C(=O)Nc3ccncc3)no2)cc1 (stereo unspecified),-8.8%,47.7,-26.5%,16.4µM*,16.4µM*,13.9%
CCCC(=O)Nc1cccc(NC(=O)c2cccc3c(Br)cccc23)c1,.,.,.,.,.,15.1%
COc1ccc(NC(=O)c2c(C)oc3ccc(O)c(CN4CCCCCC4)c23)cc1Cl,.,.,.,?,25.9µM*,?
COc1ccc(/C=C(/C#N)c2nc(-c3ccc(Br)cc3)cs2)cc1,.,.,.,23.1µM*,?,-18.2%
COc1ccc(CCNC(=O)C2CCN(Cc3nc(-c4ccc(Cl)cc4)oc3C)CC2)cc1OC,21.4%,20.2,13.7%,?,-14.7%,7.1%
COC(=O)c1c(NC(=O)CCNCc2ccco2)sc2c1CCC2,?,-50.8*,?,?,23.1µM*,?
COc1ccc2[nH]c(C)c(C(=O)CN3CCc4cc(OC)c(OC)cc4C3)c2c1,-29.4%,-2.3,?,18.4µM*,16.4µM*,29.6%
COc1ccc(NC(=O)CN(C)S(=O)(=O)c2ccc3nc(C)sc3c2)cc1Cl,.,.,.,8.2µM*,23.1µM*,-24.5%
C/C(=N\NC(=O)Cc1ccccc1Cl)c1cccnc1,17.5%,-22.6,6.8%,15.8%,-14.4%,i
Cc1ccc(C)c2[nH]c(=O)c(CN(CCN3CCCC3)C(=O)Nc3ccc(F)cc3)cc12,16.4µM*,?,?,14.6µM*,?,30.4%
CCN(CCCNC(=O)c1cc2cc3ccc(C)cc3nc2s1)c1ccccc1,.,.,.,25.9µM*,?,-26.8%
Cn1c(=O)c2c(nc(Oc3ccc(F)cc3)n2Cc2ccccc2F)n(C)c1=O,.,.,.,.,.,25.8%
COc1ccc(-c2oc3ccccc3c(=O)c2O)cc1OC,.,.,.,-28.9%,-28.0%,.
O=C1CCN(S(=O)(=O)c2ccccc2)CCCN(C(=O)CCCc2ccccc2)CCN1,.,.,.,.,.,40.9%
OCc1nc2ccccc2n1CCCc1ccccc1,0.8%,8.5,5.6%,?,16.4µM*,-8.5%
O=C(NCc1nnc2ccc(-c3ccccc3)nn12)c1cc(Cl)ccc1F,.,.,.,.,.,7.5%
CCC1(C)Cc2c(sc3nnn(CC(=O)Nc4ccccc4)c(=O)c23)CO1 (stereo unspecified),-9.4%,4.4,-17.2%,-15.1%,-16.1%,-7.7%
O=C(Nc1cc(F)ccc1F)Nc1ccc(Cl)cc1C(F)(F)F,.,.,.,.,.,-20.4%
COc1ccc(-c2cc(C(=O)Oc3ccc(C)cc3)c3cc(C)ccc3n2)cc1,.,.,.,-1.5%,-23.5%,?
CN(C)S(=O)(=O)c1ccc(C(=O)OCc2nnc(-c3ccccc3)o2)cc1,15.6%,5.7,4.5%,-6.3%,9.3%,8.2%
O=C(COc1ccc(Cl)cc1)Nc1ccc(N2CCN(C(=O)c3ccco3)CC2)cc1,?,?,-11.1%,13µM*,10.3µM*,1.3%[57.4 µM]
O=C1c2ccccc2C(=O)c2cc(S(=O)(=O)Nc3ccccc3)ccc21,-1.5%,0.0,-24.0%,20.6µM*,14.6µM*,-23.3%
SMILES,HT1080-NT tox,IL-1B inflam inh,HT1080 IDH1KD tx,DT40 TDP1 no CPT,TDP1 cell CPT,12-LOX inh
COc1ccccc1C(=Cc1ccc([N+](=O)[O-])cc1)C(=O)O,3.5%,8.9,0.7%,6.1%,3.9%,4.8%
COc1ccc(NC(=O)c2ccc(NC(=O)C(C)C)cc2)c([N+](=O)[O-])c1,3.1%,6.0,-4.0%,2.3%,-4.3%,-0.7%
CC1(C)CC(Nc2ccc(C(F)(F)F)cc2[N+](=O)[O-])CC(C)(C)N1,-23.5%,-51.7*,?,?,-21.4%,-18.8%
Cc1ccc(S(=O)(=O)NCCc2nnc3ccc(SCc4cccc(F)c4)nn23)cc1,.,.,.,23.1µM*,14.6µM*,-25.4%
O=[N+]([O-])c1cc(C(F)(F)F)ccc1NCCOc1ccccc1,-4.4%,-77.9*,-2.1%,-20.3%,-12.2%,-2.9%
CC1CCCCC1NC(=O)/C=C/c1cccs1 (stereo unspecified),.,.,.,.,.,16.0%
CCOc1ccc(C2c3[nH]c4ccccc4c3CCN2C(=O)CSc2ccccc2)cc1 (stereo unspecified),.,.,.,20.6µM*,?,-20.3%
COC(=O)C1SCC2C(=O)N(Cc3ccc(Cl)c(Cl)c3)CC(=O)N21 (stereo unspecified),-6.9%,-4.8,-0.4%,?,23.1µM*,-20.2%
CCOC(=O)C1CCN(C(=O)c2nn(-c3ccc(OC)c(Cl)c3)c(=O)c3c2c2ccccc2n3C)CC1,.,.,.,14.6µM*,20.6µM*,-23.7%
Cc1cc(NC(=O)NC(=O)c2ccccc2NC(=O)CN(C)C)ccc1Oc1ncc(Br)cn1,?,59.8,?,4.11µM*,3.66µM*,-13.4%
CC(C)(C)OC(=O)C[C@H]1C/C=C\C[C@H](CC(=O)N[C@@H](CO)Cc2ccccc2)C(=O)N[C@H](C(C)(C)C)COC1=O,1.8%,-21.9,0.2%,?,?,-90.0%
Cn1cc(C2=C(c3ccc(Cl)cc3Cl)C(=O)NC2=O)c2ccccc21,2.9%,-1.3,-27.4%,11.2µM*!,?,-8.1%
COc1ccc(-c2noc(-c3nc(C(C)C)no3)n2)cc1,.,.,.,.,.,32.4%
CN(C)c1nc(NCc2ccccc2)nc(N/N=C/c2ccc3c(c2)OCO3)n1,-16.9%,-14.0,-25.4%,16.4µM*,?,-1.3%
CCOCCCNC(=O)c1ccc(OCC)c(OCC)c1,.,.,.,.,.,8.5%
